Laboratory results: PubChem BioAssay AID720555 (National Center for Advancing Translational Sciences (NCATS), 2013)
“And” between values parts separate entries of the source, which are not always exact repeats. Equal entries are not always repeated. Results filed as inconclusive are left out. Unmarked numbers belong to inactive results. The source made the active and inactive calls. Calls come from the whole dose curve; as a rule, active = well fitted inhibition curve with a large enough effect; inconclusive = small, poorly fitted or top-dose-only effect; inactive = no such curve, though single readings can be large or run the other way.

Molecular target: RecQ-like DNA helicase BLM (Homo sapiens) (UniProt P54132)
Assay: qHTS for Inhibitors of Bloom's syndrome helicase (BLM): Helicase DNA unwinding fluorescent orthogonal confirmatory assay for SAR
Conditions: fluorescence, orthogonal confirmation; series mostly up to 55.6 µM; activity change, negative = inhibition: at the top concentration
From the text: Human RecQ DNA helicases participate in maintenance of genome stability and DNA repair. While other types of helicases have been explored as targets for drug development, members of the RecQ family have remained less well characterized. Mutations of the Bloom helicase gene have been associated with the rare human genetic disease called Bloom syndrome. […] Moreover, identified inhibitors can be used in cells and animal models to examine the consequences of inhibition on the survival of cancer cells where it has been shown that BLM plays an important role.
A fluorescence-based, biochemical assay in 1536 well format was developed to evaluate inhibition of BLM DNA unwinding activity. This assay was used to screen the MLPCN library. The resulting compounds were subjected to orthogonal and secondary biochemical assays to triage the initial hits, to classify compounds based on mode of action and to derive structure activity relationships (SARs) of candidate effectors. The data herein is the result of the Helicase DNA unwinding fluorescent orthogonal confirmatory assay. This fluorescent-based assay employs a purified BLM enzyme and utilizes gel electrophoresis to monitor the helicase-mediated unwinding of a fluorescently-labeled DNA substrate. For this assay decrease in the single-stranded DNA product band on the gel = inhibition of the BLM helicase activity. Inhibition is the desired outcome for this assay.
NIH Chemical Genomics Center [NCGC]
NIH Molecular Libraries Probe Centers Network [MLPCN]
Assay Submitter (PI): Opher Gileadi, Structural Genomics Consortium, University of Oxford, UK
Unwinding assay for the BLM helicase was carried out in a reaction buffer containing 50 mM Tris-HCl pH 7.5, 50mM NaCl, 2mM MgCl2, 2mM ATP, 1mM DTT, and 0.1 mg/ml BSA. Optimal substrate and enzyme concentrations as well as reaction times were determined experimentally. All reactions were performed at room temperature and terminated by the addition of loading buffer containing 20mM EDTA and 2.5% bromophenol blue. Reaction products were then separated on 15% non-denaturing polyacrylamide gels in 1x TAE, and the DNA was visualized using the Bio-Rad ChemiDocTM XRS Gel Imager. Substrate and product bands were quantified using ImageJ. The data was normalized against no-inhibitor and no-enzyme controls.

RecQ-like DNA helicase BLM (Homo sapiens), sequence (P54132 whole entry, looked up): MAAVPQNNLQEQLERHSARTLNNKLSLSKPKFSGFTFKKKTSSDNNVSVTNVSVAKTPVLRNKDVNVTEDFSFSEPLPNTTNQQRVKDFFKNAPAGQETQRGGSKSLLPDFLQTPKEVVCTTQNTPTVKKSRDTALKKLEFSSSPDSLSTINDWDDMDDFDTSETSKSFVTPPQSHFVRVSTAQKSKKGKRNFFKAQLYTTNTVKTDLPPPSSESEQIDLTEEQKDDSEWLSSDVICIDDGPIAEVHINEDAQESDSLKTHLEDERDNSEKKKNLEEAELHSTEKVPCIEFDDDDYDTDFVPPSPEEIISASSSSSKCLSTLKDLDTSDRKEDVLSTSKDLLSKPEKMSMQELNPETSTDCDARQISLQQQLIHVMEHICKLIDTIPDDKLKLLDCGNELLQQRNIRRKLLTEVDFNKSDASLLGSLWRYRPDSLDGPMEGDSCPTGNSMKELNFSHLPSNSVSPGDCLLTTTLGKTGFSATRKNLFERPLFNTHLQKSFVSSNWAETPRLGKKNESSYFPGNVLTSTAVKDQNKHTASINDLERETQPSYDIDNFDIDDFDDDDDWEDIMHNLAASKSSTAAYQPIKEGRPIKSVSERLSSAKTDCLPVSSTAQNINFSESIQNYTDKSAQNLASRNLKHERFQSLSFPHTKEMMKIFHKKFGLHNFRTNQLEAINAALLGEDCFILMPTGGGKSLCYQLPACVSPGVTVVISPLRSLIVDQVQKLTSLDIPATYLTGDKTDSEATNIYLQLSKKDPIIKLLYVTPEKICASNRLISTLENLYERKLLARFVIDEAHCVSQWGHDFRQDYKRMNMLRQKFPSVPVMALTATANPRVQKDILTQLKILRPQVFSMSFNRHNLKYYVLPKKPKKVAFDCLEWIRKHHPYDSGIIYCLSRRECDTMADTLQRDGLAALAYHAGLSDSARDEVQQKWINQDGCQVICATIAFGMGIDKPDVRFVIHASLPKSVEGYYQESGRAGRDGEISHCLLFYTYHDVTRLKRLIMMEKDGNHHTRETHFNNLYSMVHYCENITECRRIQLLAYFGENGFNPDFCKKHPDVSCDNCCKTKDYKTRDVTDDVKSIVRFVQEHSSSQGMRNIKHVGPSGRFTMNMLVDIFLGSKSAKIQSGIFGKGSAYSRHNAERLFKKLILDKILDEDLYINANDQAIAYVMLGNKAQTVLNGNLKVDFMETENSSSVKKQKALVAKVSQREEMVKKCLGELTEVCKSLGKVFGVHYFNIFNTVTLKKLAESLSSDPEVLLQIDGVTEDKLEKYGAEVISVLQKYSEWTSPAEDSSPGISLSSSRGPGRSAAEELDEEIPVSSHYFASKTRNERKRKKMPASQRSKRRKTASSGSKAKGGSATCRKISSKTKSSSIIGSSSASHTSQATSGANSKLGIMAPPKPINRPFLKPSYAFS

`O=C(Nc1ccc(Cl)nc1)Nc1nnc(-c2ccncc2)s1` was tested. Which Potency did it give?
The Potency was 6.31 µM (active).

With `O=C(Nc1nnc(-c2ccncc2)s1)Nc1ccc(Cl)cc1F` as the molecule, how does the Potency read?
Its Potency is 28.2 µM (active).

Which “activity change, negative = inhibition” value does the source give for `O=C(Nc1ccc(F)c(C(F)(F)F)c1)Nc1nc(-c2ccncc2)cs1` here?
The value was -3.13% [at 53.6 µM].

With `Cc1cnccc1-c1nnc(NC(=O)Nc2ccc(F)c(C(F)(F)F)c2)s1` as the molecule, how does the Potency read?
Its Potency is 1.26 µM (active).

Which “activity change, negative = inhibition” value does the source give for `CN(C(=O)Nc1ccc2ccccc2c1)c1nnc(-c2ccncc2)s1` here?
Its value is -4.83%.

Which “activity change, negative = inhibition” value does the source give for `O=C(Nc1ccc(Cl)c(Cl)c1)N1CCN(c2ccncc2)CC1` here?
The value was 6% [at 53.6 µM].

How did the Potency turn out when `O=C(Nc1ccc(N2CCOCC2)c(C(F)(F)F)c1)Nc1nnc(-c2ccncc2)s1` was run?
Its Potency is 28.2 µM (active).

With `N/C(=N\c1nnc(-c2ccncc2)s1)Nc1ccc(F)c(C(F)(F)F)c1` as the molecule, how does the Potency read?
Its Potency is 35.5 µM (active).

How did the Potency turn out when `O=c1c(Nc2ccc(Br)c(Br)c2)c(Nc2nnc(-c3ccncc3)s2)c1=O` was run?
The Potency was 6.31 µM (active).

With `Cc1cc(NC(=O)Nc2cccc(-c3ccncc3)n2)ccc1Br` as the molecule, how does the Potency read?
The Potency was 12.6 µM (active).

`O=C(Nc1ccc(F)c(C(F)(F)F)c1)Nc1nnc(-c2cccnc2)s1` was tested. Which Potency did it give?
Its Potency is 3.55 µM (active).

How did the Potency turn out when `O=C(Nc1nnc(-c2ccncc2)s1)Nc1ccc(Cl)cc1Cl` was run?
Its Potency is 31.6 µM (active).

Which Potency does the source give for `O=C(Nc1cc(C(F)(F)F)cc(C(F)(F)F)c1)Nc1nnc(-c2ccncc2)s1` here?
The Potency was 12.6 µM (active).

How did the Potency turn out when `O=C(Nc1ccc(Cl)c(C(F)(F)F)c1)Nc1cccc(-c2ccncc2)n1` was run?
The Potency was 20 µM (active).

`O=C(Nc1ccc(N2CCOCC2)c(F)c1)Nc1nnc(-c2ccncc2)s1` was tested. Which “activity change, negative = inhibition” value did it give?
Its value is -0.865% [at 53.6 µM].

For `N#Cc1cc(NC(=O)Nc2nnc(-c3ccncc3)s2)ccc1Br`, which Potency is on record?
The Potency was 0.501 µM (active).

For `N#Cc1cc(NC(=O)Nc2nnc(-c3ccncc3)s2)ccc1-c1ccc[nH]1`, which Potency is on record?
Its Potency is 3.55 µM (active).

For `O=C(Nc1ccc(Br)c(Br)c1)Nc1cccc(-c2ccncc2)n1`, which Potency is on record?
The Potency was 0.891 µM (active).

How did the Potency turn out when `O=C(Nc1ccc(Cl)c(Cl)c1)Nc1nnc(-c2cccnc2)s1` was run?
Its Potency is 3.55 µM (active).

With `O=C(Nc1ccc2ccccc2c1)Nc1nnc(C2CCCCC2)s1` as the molecule, how does the “activity change, negative = inhibition” value read?
Its value is 10.8%.

For `O=C(Nc1ccc2ccccc2c1)Nc1nnc(-c2cccnc2)s1`, which Potency is on record?
The Potency was 10 µM (active).

For `N#CN/C(=N\c1nnc(-c2ccncc2)s1)Nc1ccc(F)c(C(F)(F)F)c1`, which Potency is on record?
The Potency was 3.16 µM (active).

`O=C(Nc1ccc2ccccc2c1)Nc1nnc(-c2ccccc2F)s1` was tested. Which “activity change, negative = inhibition” value did it give?
Its value is -2.28%.

For `O=C(Nc1ccc2ccccc2c1)Nc1cccc(-c2ccncc2)n1`, which Potency is on record?
Its Potency is 8.91 µM (active).

`CN1CCN(c2nnc(NC(=O)Nc3ccc(Cl)c(Cl)c3)s2)CC1` was tested. Which “activity change, negative = inhibition” value did it give?
The value was 8.47%.

How did the “activity change, negative = inhibition” value turn out when `O=C(Nc1ccc(Cl)c(Cl)c1)Nc1nnc(N2CCNCC2)s1` was run?
The value was 10.7%.

`O=C(Nc1ccc(Cl)c([N+](=O)[O-])c1)Nc1cccc(-c2ccncc2)n1` was tested. Which Potency did it give?
Its Potency is 2.82 µM (active).

How did the Potency turn out when `O=C(Nc1ccc(F)c(C(F)(F)F)c1)Nc1cccc(-c2ccncc2)n1` was run?
The Potency was 4.47 µM (active).

With `O=C(Nc1ccc(Cl)c(Cl)c1)Nc1ncc(-c2ccncc2)s1` as the molecule, how does the “activity change, negative = inhibition” value read?
Its value is -22.2% [at 53.6 µM].

With `O=C(Nc1ccc(F)nc1)Nc1nnc(-c2ccncc2)s1` as the molecule, how does the Potency read?
The Potency was 22.4 µM (active).

With `O=C(Nc1ccc(Cl)c(Cl)c1)Nc1nnc(C2CCCCC2)s1` as the molecule, how does the “activity change, negative = inhibition” value read?
Its value is -3.65%.

For `N/C(=N\c1nnc(-c2ccncc2)s1)Nc1ccc(Cl)c(Cl)c1`, which Potency is on record?
Its Potency is 14.1 µM (active).

With `O=C(Nc1cc(F)cc(F)c1)Nc1nnc(-c2ccncc2)s1` as the molecule, how does the Potency read?
The Potency was 15.8 µM (active).

Which “activity change, negative = inhibition” value does the source give for `Cc1cc(NC(=O)Nc2nnc(C3CCCCC3)s2)ccc1Br` here?
Its value is -10.8%.

Which “activity change, negative = inhibition” value does the source give for `O=C(Nc1ccc(Cl)c(Cl)c1)Nc1nnc(-c2ccncc2)o1` here?
The value was 0.56%.

Which “activity change, negative = inhibition” value does the source give for `O=C(Nc1ccc2ccccc2c1)Nc1nnc(Br)s1` here?
The value was -13.7%.

For `O=C(Nc1ccc2ccccc2c1)Nc1nnc(-c2ccc(Cl)cc2)s1`, which “activity change, negative = inhibition” value is on record?
Its value is -10.2%.

With `Cc1cc(NC(=O)Nc2nnc(-c3cccnc3)s2)ccc1Cl` as the molecule, how does the Potency read?
The Potency was 7.94 µM (active) and 3.98 µM (active).

For `O=C(Nc1nnc(-c2ccncc2)s1)Nc1ccc(Cl)c2ccccc12`, which Potency is on record?
Its Potency is 14.1 µM (active).

How did the Potency turn out when `O=C(Nc1ccc2sccc2c1)Nc1nnc(-c2ccncc2)s1` was run?
The Potency was 10 µM (active).
